# Measurements: PMC7862700, “An all-to-all approach to the identification of sequence-specific readers for epigenetic DNA modifications on cytosine”
# Legend:
# Experiment in all cases: DAPPL (digital affinity profiling via proximity ligation, sequencing); 10 mM Tris-HCl pH 7.5, 50 mM NaCl, 1 mM DTT, 4% glycerol, room temperature, 30 min; GST-TFs on glutathione beads, 16-mer random dsDNA library, 0.1% formaldehyde crosslink after washing; high values mean tight binding
# [1] = molecular target: T1, FEV (Homo sapiens, UniProt Q99581 1-238); details: protein: recombinant; tags: N-terminal GST; dsDNA, one strand shown
# T1 sequence: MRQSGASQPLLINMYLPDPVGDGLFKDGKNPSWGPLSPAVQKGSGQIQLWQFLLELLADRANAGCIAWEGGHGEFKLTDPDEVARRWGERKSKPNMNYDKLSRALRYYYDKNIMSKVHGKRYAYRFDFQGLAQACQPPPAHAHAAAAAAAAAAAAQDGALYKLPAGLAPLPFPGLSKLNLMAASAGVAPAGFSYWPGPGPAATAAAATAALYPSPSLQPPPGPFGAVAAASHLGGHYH
# Outline: (§1)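 The binding signal reported is, for every hexamer, its read frequency for a factor over its read frequency for the tag-only sample. Reads came from pools of yeast-expressed, GST-fused human transcription factors on glutathione beads, barcoded with DNA and mixed with that sample, which were incubated with 200 nmole of a random double-stranded 16-mer DNA library in Tris/NaCl/DTT/glycerol buffer at room temperature for 30 min. After washing, the pools were crosslinked with 0.1% formaldehyde, proximity-ligated with BsaI/T4 ligase for 1 h at 37 °C, PCR-amplified and sequenced on an Illumina NextSeq500.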
# [2] = molecular target: ETV5 (Homo sapiens, UniProt P41161 1-510); details: protein: recombinant; tags: N-terminal GST; dsDNA, one strand shown
# Chain of ETV5 (P41161 whole entry): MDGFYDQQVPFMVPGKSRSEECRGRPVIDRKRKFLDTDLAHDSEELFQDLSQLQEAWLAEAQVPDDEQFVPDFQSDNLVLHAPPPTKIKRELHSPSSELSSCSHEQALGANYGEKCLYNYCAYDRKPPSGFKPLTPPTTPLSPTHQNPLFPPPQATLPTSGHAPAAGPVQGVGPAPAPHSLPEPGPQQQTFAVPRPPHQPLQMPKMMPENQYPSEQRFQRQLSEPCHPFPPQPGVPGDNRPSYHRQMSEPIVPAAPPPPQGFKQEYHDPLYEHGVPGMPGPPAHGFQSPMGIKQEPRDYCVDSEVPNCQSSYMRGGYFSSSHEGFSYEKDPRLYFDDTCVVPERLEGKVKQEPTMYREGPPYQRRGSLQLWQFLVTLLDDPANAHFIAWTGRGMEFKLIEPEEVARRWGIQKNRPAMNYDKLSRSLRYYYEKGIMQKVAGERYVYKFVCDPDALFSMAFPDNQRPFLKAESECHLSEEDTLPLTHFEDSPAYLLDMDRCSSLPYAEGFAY
# Outline: as §1
# [3] = molecular target: HSF1 (Homo sapiens, UniProt Q00613 1-529); details: protein: recombinant; tags: N-terminal GST; chain copies: 3; dsDNA, one strand shown
# Chain of HSF1 (Q00613 whole entry): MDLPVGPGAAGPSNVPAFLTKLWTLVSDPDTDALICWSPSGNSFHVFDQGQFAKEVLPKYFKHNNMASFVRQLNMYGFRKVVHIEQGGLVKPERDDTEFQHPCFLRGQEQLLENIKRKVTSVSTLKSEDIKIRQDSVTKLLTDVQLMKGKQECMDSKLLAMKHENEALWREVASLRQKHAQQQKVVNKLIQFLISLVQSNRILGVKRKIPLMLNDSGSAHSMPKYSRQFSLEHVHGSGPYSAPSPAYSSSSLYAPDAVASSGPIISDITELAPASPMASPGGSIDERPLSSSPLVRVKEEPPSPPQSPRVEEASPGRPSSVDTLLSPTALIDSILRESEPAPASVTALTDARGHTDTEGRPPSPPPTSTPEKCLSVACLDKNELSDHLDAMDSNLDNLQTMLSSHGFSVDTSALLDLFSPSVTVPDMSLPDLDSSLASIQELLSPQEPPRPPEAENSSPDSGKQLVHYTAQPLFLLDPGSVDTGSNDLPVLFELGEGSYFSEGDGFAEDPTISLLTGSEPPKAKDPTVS
# Outline: as §1
# [4] = molecular target: T2, SPIC (Homo sapiens, UniProt Q8N5J4 1-248); details: protein: recombinant; tags: N-terminal GST; dsDNA, one strand shown
# T2 sequence: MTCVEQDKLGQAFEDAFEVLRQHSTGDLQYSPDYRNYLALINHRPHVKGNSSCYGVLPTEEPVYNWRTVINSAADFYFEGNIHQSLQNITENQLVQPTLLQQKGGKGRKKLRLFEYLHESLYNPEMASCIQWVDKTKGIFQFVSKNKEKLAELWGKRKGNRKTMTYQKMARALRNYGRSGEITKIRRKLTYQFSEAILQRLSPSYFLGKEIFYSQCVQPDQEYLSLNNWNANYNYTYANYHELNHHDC
# Outline: as §1
# [5] = molecular target: ELF4 (Homo sapiens, UniProt Q99607 1-663); details: protein: recombinant; tags: N-terminal GST; dsDNA, one strand shown
# Chain of ELF4 (Q99607 whole entry): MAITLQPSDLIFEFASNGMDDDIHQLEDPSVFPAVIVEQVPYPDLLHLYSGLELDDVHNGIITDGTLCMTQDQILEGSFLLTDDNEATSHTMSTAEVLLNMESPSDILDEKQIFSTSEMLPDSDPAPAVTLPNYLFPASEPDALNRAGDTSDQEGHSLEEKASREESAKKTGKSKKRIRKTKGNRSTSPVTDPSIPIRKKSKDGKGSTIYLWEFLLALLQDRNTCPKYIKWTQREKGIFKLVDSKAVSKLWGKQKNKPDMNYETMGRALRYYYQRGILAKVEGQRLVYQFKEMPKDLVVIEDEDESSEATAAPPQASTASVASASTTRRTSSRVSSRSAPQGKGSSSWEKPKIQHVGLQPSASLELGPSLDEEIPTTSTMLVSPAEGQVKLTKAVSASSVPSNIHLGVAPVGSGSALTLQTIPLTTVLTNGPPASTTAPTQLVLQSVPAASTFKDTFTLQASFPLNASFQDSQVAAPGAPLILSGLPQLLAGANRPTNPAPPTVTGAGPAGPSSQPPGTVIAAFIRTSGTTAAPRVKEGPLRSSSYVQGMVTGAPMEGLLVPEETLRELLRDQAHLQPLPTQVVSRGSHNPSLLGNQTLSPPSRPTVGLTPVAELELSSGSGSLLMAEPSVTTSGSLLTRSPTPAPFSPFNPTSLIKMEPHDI
# Outline: as §1
# [6] = molecular target: T3, ELK4 (Homo sapiens, UniProt P28324-2 1-405); details: protein: recombinant; tags: N-terminal GST; dsDNA, one strand shown
# T3 sequence: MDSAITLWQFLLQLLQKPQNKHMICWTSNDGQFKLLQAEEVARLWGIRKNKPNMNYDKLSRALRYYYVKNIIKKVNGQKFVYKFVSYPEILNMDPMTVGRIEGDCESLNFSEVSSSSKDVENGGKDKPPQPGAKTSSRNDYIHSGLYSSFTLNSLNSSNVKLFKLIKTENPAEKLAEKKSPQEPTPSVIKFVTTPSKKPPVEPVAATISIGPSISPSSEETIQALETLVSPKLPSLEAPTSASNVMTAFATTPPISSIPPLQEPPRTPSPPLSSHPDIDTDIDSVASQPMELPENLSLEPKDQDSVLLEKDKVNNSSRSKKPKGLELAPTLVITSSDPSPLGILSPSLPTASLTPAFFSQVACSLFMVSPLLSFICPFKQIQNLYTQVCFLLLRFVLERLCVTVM
# Outline: as §1
# [7] = molecular target: T4, ETV2 (Homo sapiens, UniProt O00321 1-342); details: protein: recombinant; tags: N-terminal GST; dsDNA, one strand shown
# T4 sequence: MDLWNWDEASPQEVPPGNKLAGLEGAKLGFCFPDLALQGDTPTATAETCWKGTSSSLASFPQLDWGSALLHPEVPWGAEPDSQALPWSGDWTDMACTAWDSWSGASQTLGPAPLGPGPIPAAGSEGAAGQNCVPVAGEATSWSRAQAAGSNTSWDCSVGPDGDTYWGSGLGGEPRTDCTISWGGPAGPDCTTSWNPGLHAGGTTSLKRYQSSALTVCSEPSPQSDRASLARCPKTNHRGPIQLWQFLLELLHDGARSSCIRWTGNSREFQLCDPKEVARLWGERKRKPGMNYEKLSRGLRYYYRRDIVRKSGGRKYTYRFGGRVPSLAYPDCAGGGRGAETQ
# Outline: as §1
# [8] = molecular target: T5, ELF3 (Homo sapiens, UniProt P78545 1-371); details: protein: recombinant; tags: N-terminal GST; dsDNA, one strand shown
# T5 sequence: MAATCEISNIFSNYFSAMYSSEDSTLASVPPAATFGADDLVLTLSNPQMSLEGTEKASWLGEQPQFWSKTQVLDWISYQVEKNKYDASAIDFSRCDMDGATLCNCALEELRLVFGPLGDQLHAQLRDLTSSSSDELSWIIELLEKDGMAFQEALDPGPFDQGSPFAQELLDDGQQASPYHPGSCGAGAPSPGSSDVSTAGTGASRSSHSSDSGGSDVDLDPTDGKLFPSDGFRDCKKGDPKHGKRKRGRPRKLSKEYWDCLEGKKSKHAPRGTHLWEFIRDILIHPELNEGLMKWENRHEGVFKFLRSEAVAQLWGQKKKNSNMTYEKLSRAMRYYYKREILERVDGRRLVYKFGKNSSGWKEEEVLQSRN
# Outline: as §1
# [9] = molecular target: CRX (Homo sapiens, UniProt O43186 1-299); details: protein: recombinant; tags: N-terminal GST; dsDNA, one strand shown
# Chain of CRX (O43186 whole entry): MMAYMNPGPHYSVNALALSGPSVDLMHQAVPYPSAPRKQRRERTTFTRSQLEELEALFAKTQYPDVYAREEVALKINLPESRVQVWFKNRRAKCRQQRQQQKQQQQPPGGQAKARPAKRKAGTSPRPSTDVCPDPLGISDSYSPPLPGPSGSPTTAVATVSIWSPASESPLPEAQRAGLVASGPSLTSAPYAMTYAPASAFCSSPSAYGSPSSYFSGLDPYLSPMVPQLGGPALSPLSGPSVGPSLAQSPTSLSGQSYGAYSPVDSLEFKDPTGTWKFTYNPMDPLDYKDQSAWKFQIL
# Outline: as §1
# [10] = molecular target: ETV1 (Homo sapiens, UniProt P50549 1-477); details: protein: recombinant; tags: N-terminal GST; dsDNA, one strand shown
# Chain of ETV1 (P50549 whole entry): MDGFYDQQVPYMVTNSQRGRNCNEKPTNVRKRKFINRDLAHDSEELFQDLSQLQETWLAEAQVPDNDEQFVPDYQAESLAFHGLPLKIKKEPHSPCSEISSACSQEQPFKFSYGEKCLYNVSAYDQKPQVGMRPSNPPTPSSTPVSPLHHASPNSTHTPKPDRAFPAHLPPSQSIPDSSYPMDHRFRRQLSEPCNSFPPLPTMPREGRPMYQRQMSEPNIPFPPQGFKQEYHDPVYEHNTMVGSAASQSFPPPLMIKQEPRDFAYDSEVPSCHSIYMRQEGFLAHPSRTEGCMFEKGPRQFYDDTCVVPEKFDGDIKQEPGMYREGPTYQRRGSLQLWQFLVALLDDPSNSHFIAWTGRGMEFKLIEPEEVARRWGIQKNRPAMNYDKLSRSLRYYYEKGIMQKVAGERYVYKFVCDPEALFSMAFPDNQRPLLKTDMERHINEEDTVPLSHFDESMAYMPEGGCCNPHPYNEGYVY
# Outline: as §1
# [11] = molecular target: T6, ERF (Homo sapiens, UniProt P50548 1-548); details: protein: recombinant; tags: N-terminal GST; dsDNA, one strand shown
# T6 sequence: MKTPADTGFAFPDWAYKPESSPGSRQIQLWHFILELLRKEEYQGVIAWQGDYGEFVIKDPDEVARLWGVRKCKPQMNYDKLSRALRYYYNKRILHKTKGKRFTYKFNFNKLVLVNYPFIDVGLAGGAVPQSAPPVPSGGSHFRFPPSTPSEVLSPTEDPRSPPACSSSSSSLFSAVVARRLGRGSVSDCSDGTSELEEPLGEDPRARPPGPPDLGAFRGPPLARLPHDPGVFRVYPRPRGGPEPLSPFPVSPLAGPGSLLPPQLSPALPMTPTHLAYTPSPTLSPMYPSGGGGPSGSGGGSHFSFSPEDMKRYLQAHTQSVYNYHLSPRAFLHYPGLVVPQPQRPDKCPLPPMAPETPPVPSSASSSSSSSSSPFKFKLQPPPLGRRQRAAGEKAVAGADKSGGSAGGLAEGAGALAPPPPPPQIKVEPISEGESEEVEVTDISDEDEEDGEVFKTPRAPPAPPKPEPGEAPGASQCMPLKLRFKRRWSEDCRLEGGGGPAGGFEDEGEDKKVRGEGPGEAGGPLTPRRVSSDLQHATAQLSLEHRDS
# Outline: as §1
# [12] = molecular target: T7, ETV3L (Homo sapiens, UniProt Q6ZN32 1-361); details: protein: recombinant; tags: N-terminal GST; dsDNA, one strand shown
# T7 sequence: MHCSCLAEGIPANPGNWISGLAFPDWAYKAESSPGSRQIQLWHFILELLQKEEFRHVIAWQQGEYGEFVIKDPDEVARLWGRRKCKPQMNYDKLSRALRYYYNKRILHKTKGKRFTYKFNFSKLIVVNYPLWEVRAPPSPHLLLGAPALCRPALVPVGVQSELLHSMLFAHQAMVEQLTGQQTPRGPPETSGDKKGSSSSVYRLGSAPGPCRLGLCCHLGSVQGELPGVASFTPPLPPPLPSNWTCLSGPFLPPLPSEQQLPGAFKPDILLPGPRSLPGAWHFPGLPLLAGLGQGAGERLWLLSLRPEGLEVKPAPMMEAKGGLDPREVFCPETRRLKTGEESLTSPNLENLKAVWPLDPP
# Outline: as §1
# [13] = molecular target: T8, ETS2 (Homo sapiens, UniProt P15036 1-469); details: protein: recombinant; tags: N-terminal GST; dsDNA, one strand shown
# T8 sequence: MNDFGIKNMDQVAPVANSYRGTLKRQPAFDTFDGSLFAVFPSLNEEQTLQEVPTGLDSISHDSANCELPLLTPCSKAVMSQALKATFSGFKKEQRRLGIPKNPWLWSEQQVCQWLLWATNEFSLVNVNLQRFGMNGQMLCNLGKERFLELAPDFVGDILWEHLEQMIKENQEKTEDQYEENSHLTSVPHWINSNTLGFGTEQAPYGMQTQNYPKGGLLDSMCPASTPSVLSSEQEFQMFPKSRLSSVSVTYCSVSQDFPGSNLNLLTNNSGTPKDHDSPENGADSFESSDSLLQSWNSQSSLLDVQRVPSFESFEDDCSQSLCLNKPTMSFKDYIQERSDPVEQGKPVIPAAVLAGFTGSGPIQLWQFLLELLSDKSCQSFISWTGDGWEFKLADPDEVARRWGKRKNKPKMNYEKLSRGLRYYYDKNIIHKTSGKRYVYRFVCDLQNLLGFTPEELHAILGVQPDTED
# Outline: as §1
# [14] = molecular target: T9, SPDEF (Homo sapiens, UniProt O95238 1-335); details: protein: recombinant; tags: N-terminal GST; dsDNA, one strand shown
# T9 sequence: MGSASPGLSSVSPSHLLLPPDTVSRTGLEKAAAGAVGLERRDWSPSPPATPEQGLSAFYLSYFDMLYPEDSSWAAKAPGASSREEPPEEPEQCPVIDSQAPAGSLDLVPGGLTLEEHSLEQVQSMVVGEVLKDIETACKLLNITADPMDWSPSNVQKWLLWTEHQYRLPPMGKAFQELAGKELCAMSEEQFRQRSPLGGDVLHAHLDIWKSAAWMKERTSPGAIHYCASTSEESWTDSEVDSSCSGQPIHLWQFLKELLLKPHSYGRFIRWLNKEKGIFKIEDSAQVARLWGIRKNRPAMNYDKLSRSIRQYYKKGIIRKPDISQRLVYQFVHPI
# Outline: as §1
# [15] = molecular target: T10, ETV7 (Homo sapiens, UniProt Q9Y603 1-341); details: protein: recombinant; tags: N-terminal GST; dsDNA, one strand shown
# T10 sequence: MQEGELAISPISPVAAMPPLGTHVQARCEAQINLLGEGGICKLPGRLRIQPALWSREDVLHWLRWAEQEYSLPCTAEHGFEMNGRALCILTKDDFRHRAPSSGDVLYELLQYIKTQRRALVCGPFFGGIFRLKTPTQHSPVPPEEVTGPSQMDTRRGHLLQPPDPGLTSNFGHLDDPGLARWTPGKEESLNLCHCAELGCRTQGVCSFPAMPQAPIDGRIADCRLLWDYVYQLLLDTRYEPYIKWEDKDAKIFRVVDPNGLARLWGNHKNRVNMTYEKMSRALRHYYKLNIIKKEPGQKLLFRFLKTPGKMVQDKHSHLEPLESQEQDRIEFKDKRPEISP
# Outline: as §1
# [16] = molecular target: T11, ELF5 (Homo sapiens, UniProt Q9UKW6-2 1-255); details: protein: recombinant; tags: N-terminal GST; dsDNA, one strand shown
# T11 sequence: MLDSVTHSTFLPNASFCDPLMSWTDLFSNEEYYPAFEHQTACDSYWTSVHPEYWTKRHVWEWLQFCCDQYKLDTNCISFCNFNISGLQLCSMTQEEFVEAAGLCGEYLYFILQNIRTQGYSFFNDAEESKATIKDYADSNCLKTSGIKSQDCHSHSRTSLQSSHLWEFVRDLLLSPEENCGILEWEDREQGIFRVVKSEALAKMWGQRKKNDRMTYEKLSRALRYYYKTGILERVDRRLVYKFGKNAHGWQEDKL
# Outline: as §1
# [17] = molecular target: T12, ETV3 (Homo sapiens, UniProt P41162-2 1-143); details: protein: recombinant; tags: N-terminal GST; dsDNA, one strand shown
# T12 sequence: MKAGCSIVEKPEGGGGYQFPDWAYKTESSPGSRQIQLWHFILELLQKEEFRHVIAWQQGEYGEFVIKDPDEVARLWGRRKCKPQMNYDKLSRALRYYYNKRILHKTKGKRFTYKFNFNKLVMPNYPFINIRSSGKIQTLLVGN
# Outline: as §1
# [18] = molecular target: ETV6 (Homo sapiens, UniProt P41212 1-452); details: protein: recombinant; tags: N-terminal GST; dsDNA, one strand shown
# Chain of ETV6 (P41212 whole entry): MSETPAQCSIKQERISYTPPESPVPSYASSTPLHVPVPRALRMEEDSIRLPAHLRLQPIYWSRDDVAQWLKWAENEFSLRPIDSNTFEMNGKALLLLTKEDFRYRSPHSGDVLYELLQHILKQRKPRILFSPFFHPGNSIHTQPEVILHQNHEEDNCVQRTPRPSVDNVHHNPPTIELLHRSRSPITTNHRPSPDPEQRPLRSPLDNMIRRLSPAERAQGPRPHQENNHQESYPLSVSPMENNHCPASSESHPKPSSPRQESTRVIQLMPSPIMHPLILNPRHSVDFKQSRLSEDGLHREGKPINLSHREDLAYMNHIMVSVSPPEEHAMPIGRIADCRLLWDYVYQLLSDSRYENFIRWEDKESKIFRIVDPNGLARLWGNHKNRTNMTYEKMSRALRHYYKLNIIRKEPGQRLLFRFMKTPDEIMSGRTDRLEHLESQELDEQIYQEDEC
# Outline: as §1
sequence,measurement,setting,value
ATCCCT,binding signal,[1],"1.3 fold enrichment (6-mer frequency, TF over GST control)"
same,binding signal,[2],"1.3 fold enrichment (6-mer frequency, TF over GST control)"
same,binding signal,[3],"1.64 fold enrichment (6-mer frequency, TF over GST control)"
same,binding signal,[4],"1.27 fold enrichment (6-mer frequency, TF over GST control)"
same,binding signal,[5],"1.38 fold enrichment (6-mer frequency, TF over GST control)"
same,binding signal,[6],"1.33 fold enrichment (6-mer frequency, TF over GST control)"
same,binding signal,[7],"1.13 fold enrichment (6-mer frequency, TF over GST control)"
same,binding signal,[8],"1.22 fold enrichment (6-mer frequency, TF over GST control)"
same,binding signal,[9],"2.17 fold enrichment (6-mer frequency, TF over GST control)"
same,binding signal,[10],"1.21 fold enrichment (6-mer frequency, TF over GST control)"
same,binding signal,[11],"1.33 fold enrichment (6-mer frequency, TF over GST control)"
same,binding signal,[12],"1.35 fold enrichment (6-mer frequency, TF over GST control)"
same,binding signal,[13],"1.23 fold enrichment (6-mer frequency, TF over GST control)"
same,binding signal,[14],"1.41 fold enrichment (6-mer frequency, TF over GST control)"
same,binding signal,[15],"1.14 fold enrichment (6-mer frequency, TF over GST control)"
same,binding signal,[16],"1.37 fold enrichment (6-mer frequency, TF over GST control)"
same,binding signal,[17],"1.21 fold enrichment (6-mer frequency, TF over GST control)"
same,binding signal,[18],"1.23 fold enrichment (6-mer frequency, TF over GST control)"
